Assay results as given in PubChem BioAssay (Tox21).
Where “and” joins values, the source holds several entries; their conditions need not be identical. Equal entries are not always repeated. Results filed as inconclusive are left out. A call without a number means that no potency is given here. A structure can be active in one record and inactive in another. Calls of active or inactive are those of the source. Unless noted, calls follow the shape of the full dose curve.

Experiments:
[1] = Caspase-3/7 induction in CHO-K1 cells by small molecules, qHTS assay (AID 1346980; active = well fitted curve in the direction sought with a large enough effect in the repeat runs; an effect the other way counts as inactive or inconclusive; also: nearly all actives have a fitted effect of over 15% in size)
Procedure, shortened: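 Luminescent Caspase-Glo 3/7 read (30min, room temperature) quantified apoptosis induction. Cells were wild-type CHO-K1, treated with compound for 17hr at 37 C and 5% CO2.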

[2] = biological target: Nuclear receptor subfamily 1 group I member 2 (Homo sapiens) (UniProt O75469); test: Human pregnane X receptor (PXR) small molecule agonists, qHTS assay (AID 1346982; active = well fitted curve in the direction sought with a large enough effect in the repeat runs; an effect the other way counts as inactive or inconclusive; also: nearly all actives have a fitted effect of over 35% in size; also: potency is read from the fitted curve at half-maximal effect)
Nuclear receptor subfamily 1 group I member 2 (Homo sapiens), sequence (O75469 whole entry, looked up): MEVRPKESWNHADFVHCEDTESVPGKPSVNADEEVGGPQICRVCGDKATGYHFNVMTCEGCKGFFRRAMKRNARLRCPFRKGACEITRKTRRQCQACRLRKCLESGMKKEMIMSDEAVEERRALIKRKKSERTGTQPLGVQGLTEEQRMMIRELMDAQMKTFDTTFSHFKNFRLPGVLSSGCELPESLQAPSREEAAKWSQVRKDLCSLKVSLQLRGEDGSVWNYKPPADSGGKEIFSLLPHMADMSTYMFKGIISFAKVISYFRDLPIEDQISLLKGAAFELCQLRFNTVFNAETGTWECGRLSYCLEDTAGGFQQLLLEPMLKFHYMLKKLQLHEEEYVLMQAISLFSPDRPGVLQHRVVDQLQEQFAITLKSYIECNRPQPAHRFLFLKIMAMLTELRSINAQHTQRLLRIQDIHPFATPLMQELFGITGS
Procedure, shortened: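 Stable HepG2 line reporting PXR-mediated CYP3A4 expression via luciferase. Treatment: 24 hr with compounds in DMSO at 37 C. Detection: ONE-Glo luminescence.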

[3] = biological target: Acetylcholinesterase (Homo sapiens) (UniProt P22303); test: Acetylcholinesterase (AChE) small molecule antagonists: colormetric cell-based qHTS assay (AID 1347395); also: nearly all actives have a fitted effect of over 30% in size; also: potency is read from the fitted curve at half-maximal effect
Acetylcholinesterase (Homo sapiens), sequence (P22303 whole entry, looked up): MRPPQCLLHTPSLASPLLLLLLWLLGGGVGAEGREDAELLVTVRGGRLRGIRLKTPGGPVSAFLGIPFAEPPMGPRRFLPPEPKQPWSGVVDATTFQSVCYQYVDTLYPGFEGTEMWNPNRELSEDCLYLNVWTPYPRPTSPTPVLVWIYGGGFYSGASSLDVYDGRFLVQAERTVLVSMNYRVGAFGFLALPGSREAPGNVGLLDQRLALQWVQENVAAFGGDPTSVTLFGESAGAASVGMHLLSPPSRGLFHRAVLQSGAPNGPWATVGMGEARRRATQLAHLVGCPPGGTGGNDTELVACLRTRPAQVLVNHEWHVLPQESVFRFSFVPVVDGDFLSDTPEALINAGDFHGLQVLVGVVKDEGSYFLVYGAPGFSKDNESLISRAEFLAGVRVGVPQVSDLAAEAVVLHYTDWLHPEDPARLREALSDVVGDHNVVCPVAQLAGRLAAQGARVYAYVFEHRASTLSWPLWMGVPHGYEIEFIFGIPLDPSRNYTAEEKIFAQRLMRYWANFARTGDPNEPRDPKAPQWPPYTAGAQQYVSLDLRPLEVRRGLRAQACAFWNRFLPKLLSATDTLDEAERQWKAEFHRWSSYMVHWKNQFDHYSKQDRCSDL
Procedure, shortened: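 Cells (SH-SY5Y, 2,000 per well) are seeded and left overnight at 37 C. Compound is added for 30 min, then DTNB and acetylthiocholine for a further 90 min at 37 C before absorbance-based thiocholine detection.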

[4] = biological target: Acetylcholinesterase (Homo sapiens) (UniProt P22303); test: Acetylcholinesterase (AChE) small molecule antagonists: enzyme-based qHTS assay (AID 1347397); details: Potency: AChE enzyme activity inhibition; also: nearly all actives have a fitted effect of over 55% in size
Procedure, shortened: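 Colorimetric DTNB readout of acetylthiocholine hydrolysis, 10 min at room temperature, after 30 min room-temperature exposure of 50 mU/mL recombinant human enzyme to compound; DMSO vehicle control.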

[5] = biological target: Acetylcholinesterase (Homo sapiens) (UniProt P22303); test: Acetylcholinesterase (AChE) small molecule antagonists: fluorescence cell-based qHTS assay (AID 1347398); details: Potency: AChE activity; also: nearly all actives have a fitted effect of over 50% in size
Procedure, shortened: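 Cellular AChE activity read as thiocholine from acetylthiocholine hydrolysis, detected by Thiolite Green fluorescence at 490/520 nm after 40 min at room temperature. Compounds were pre-incubated 30 min at 37 C on adherent SH-SY5Y cells.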

[6] = biological target: Acetylcholinesterase (Homo sapiens) (UniProt P22303); test: Acetylcholinesterase (AChE) small molecule antagonists: enzyme-based qHTS assay with human liver microsomes (AID 1347399); details: Potency: qHTS inhibition; also: nearly all actives have a fitted effect of over 60% in size
Procedure, shortened: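 Recombinant human AChE (50 mU/mL in the enzyme mix) and human liver microsomes (0.25 mg/mL final) were preincubated with compound and NADPH (0.25 mg/mL final) for 30 min at 37 C. Acetylthiocholine/DTNB was then added; thiocholine was read colorimetrically after 10 min at room temperature.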

[7] = biological target: Cytochrome P450 2D6 (Homo sapiens) (UniProt P10635); test: Cytochrome P450 Family 2 Subfamily D Member 6 (CYP2D6) small molecule antagonists: luciferase reporter qHTS assay (AID 1671196; active = well fitted curve in the direction sought with a large enough effect in the repeat runs; an effect the other way counts as inactive or inconclusive; also: nearly all actives have a fitted effect of over 50% in size; also: potency is read from the fitted curve at half-maximal effect)
Cytochrome P450 2D6 (Homo sapiens), sequence (P10635 whole entry, looked up): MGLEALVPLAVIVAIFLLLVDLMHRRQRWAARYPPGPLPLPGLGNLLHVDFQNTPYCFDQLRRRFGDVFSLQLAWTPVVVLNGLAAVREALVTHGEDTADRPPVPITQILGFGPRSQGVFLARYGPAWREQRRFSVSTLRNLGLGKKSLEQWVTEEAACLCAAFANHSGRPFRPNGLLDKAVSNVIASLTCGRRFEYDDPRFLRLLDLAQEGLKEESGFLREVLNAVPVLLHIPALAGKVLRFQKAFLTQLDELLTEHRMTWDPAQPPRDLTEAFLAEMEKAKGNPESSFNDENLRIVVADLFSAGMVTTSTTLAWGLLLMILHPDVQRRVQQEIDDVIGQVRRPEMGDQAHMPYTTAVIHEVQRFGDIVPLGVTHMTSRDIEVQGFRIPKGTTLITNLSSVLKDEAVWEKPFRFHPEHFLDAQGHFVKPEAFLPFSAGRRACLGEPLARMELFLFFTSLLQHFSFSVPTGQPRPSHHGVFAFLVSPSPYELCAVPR
Procedure, shortened: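 Chemicals tested for interference with CYP2D6 activity; proluciferin substrate, NADPH regeneration, 1 h at room temperature, luminescent detection.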

[8] = biological target: Cytochrome P450 2C19 (Homo sapiens) (UniProt P33261); test: Cytochrome P450 Family 2 Subfamily C Member 19 (CYP2C19) small molecule antagonists: luciferase reporter qHTS assay (AID 1671197; active = well fitted curve in the direction sought with a large enough effect in the repeat runs; an effect the other way counts as inactive or inconclusive; also: nearly all actives have a fitted effect of over 65% in size; also: potency is read from the fitted curve at half-maximal effect)
Cytochrome P450 2C19 (Homo sapiens), sequence (P33261 whole entry, looked up): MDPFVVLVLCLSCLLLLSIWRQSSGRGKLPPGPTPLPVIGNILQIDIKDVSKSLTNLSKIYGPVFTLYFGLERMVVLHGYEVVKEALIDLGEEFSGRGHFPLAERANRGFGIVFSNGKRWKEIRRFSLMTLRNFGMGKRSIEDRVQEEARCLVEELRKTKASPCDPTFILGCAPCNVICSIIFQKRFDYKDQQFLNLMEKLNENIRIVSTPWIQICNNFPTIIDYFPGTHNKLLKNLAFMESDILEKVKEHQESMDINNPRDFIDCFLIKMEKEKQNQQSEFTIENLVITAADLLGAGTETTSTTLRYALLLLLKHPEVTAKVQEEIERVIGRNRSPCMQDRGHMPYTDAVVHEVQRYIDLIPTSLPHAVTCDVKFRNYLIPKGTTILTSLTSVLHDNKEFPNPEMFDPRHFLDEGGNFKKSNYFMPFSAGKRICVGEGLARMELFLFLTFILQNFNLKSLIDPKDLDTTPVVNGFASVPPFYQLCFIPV
Procedure, shortened: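 Enzyme-substrate mix with proluciferin substrate (P450-Glo CYP2C19 system) preincubated with compounds 10 min at room temperature; NADPH regeneration solution added, 37C for 1 h; detection reagent stops reaction, luminescence read after 20 min. Ketoconazole positive control.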

[9] = biological target: Nuclear receptor subfamily 1 group I member 2 (Rattus norvegicus) (UniProt Q9R1A7); test: Rat pregnane X receptor (rPXR) activation by small molecules, qHTS assay (AID 1346983; active = well fitted curve in the direction sought with a large enough effect in the repeat runs; an effect the other way counts as inactive or inconclusive; also: nearly all actives have a fitted effect of over 20% in size); details: rPXR luciferase reporter cells, One-Glo luminescence, 24 h; stronger effect = higher value
Nuclear receptor subfamily 1 group I member 2 (Rattus norvegicus), sequence (Q9R1A7 whole entry, looked up): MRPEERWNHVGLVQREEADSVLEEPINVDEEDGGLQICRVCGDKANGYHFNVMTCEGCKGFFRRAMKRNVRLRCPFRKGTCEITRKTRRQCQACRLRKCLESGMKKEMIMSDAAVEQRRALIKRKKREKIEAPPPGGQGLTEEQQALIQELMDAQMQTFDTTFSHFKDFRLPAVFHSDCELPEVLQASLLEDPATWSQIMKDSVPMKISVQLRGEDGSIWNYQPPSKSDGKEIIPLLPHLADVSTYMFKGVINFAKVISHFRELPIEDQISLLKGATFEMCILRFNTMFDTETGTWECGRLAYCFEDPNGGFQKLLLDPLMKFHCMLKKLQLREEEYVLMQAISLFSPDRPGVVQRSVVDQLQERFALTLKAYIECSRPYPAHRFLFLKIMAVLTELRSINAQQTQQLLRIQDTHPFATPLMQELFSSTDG
Procedure, shortened: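 Luminescent readout (One-Glo luciferase, 30 min room temperature) followed 24 hr compound treatment at 37 C of rPXR cells plated 2,000 per well and preincubated 5hr; qHTS format with compounds delivered in DMSO.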

CON(C)C(=O)Nc1ccc(Cl)c(Cl)c1
outcome [1]: inactive
Potency [2]: 61.4 µM (active) and 54.5 µM (active)
Potency [3]: inactive
Potency [4]: inactive
Potency [5]: inactive
Potency [6]: inactive
Potency [7]: inactive
Potency [8]: 16 µM (active) and 39.9 µM (active)

CC(C)(C)OOC(=O)c1ccccc1
outcome [1]: inactive
Potency [2]: inactive
Potency [3]: inactive
Potency [4]: inactive
Potency [5]: inactive
Potency [6]: inactive
Potency [7]: inactive
Potency [8]: inactive

C#CC(C)(C)NC(=O)c1cc(Cl)cc(Cl)c1
outcome [1]: inactive
Potency [2]: 49 µM (active) and 30.6 µM (active)
Potency [3]: inactive
Potency [4]: inactive
Potency [5]: inactive
Potency [6]: inactive
Potency [7]: inactive
Potency [8]: 8.04 µM (active) and 39.9 µM (active)

CC(=O)C=C(C)C
outcome [1]: inactive
Potency [2]: inactive
Potency [3]: inactive
Potency [4]: inactive
Potency [5]: inactive
Potency [6]: inactive
Potency [7]: inactive
Potency [8]: inactive

CCOP(OCC)OCC
outcome [1]: inactive
Potency [2]: inactive
Potency [3]: inactive and 28.3 µM (active)
Potency [4]: inactive
Potency [5]: inactive
Potency [6]: inactive
Potency [7]: 91 µM (active) and 35.6 µM (active)
Potency [8]: inactive

O=C(O)c1ccccn1
outcome [1]: inactive
Potency [2]: inactive
Potency [3]: inactive
Potency [4]: inactive
Potency [5]: inactive
Potency [6]: inactive
Potency [7]: inactive
Potency [8]: inactive

CCCC1COC(Cn2cncn2)(c2ccc(Cl)cc2Cl)O1 (configuration not stated)
outcome [1]: inactive
Potency [2]: 31.2 µM (active) and 9.69 µM (active)
Potency [3]: inactive
Potency [4]: inactive
Potency [5]: inactive
Potency [6]: inactive
Potency [7]: 32.3 µM (active) and 35.6 µM (active)
Potency [8]: 456 nM (active) and 356 nM (active)

CC1C=[C-]C=C1.[C-]#[O+].[C-]#[O+].[C-]#[O+].[Mn]
outcome [1]: inactive
Potency [2]: 54.5 µM (active) and 19.2 µM (active)
Potency [3]: inactive
Potency [4]: inactive
Potency [5]: inactive
Potency [6]: inactive
Potency [7]: inactive
Potency [8]: inactive

CN(C)CCO
outcome [1]: inactive
Potency [2]: inactive
Potency [3]: inactive
Potency [4]: inactive
Potency [5]: inactive
Potency [6]: inactive
Potency [7]: inactive
Potency [8]: inactive

O=[N+]([O-])c1ccc(Oc2ccc(Cl)cc2Cl)cc1
outcome [1]: inactive
Potency [2]: 54.8 µM (active) and inactive
Potency [3]: 63.6 µM (active) and inactive
Potency [4]: inactive
Potency [5]: inactive
Potency [6]: inactive
Potency [7]: 22.6 µM (active)
Potency [8]: 5.67 µM (active) and 5.64 µM (active)

Oc1ccccc1Cl
outcome [1]: inactive
Potency [2]: inactive
Potency [3]: inactive
Potency [4]: inactive
Potency [5]: inactive
Potency [6]: inactive
Potency [7]: inactive
Potency [8]: inactive

CC(C)NC(=O)N1CC(=O)N(c2cc(Cl)cc(Cl)c2)C1=O
outcome [1]: inactive
Potency [2]: 24.3 µM (active) and 54.5 µM (active)
Potency [3]: inactive
Potency [4]: inactive
Potency [5]: inactive
Potency [6]: inactive
Potency [7]: inactive
Potency [8]: 7.96 µM (active) and 8.94 µM (active)

Clc1cccc(Cl)c1Cl
outcome [1]: inactive
Potency [2]: inactive
Potency [3]: inactive
Potency [4]: inactive
Potency [5]: inactive
Potency [6]: inactive
Potency [7]: inactive
Potency [8]: 35.2 µM (active) and inactive

ClCc1cccnc1
outcome [1]: inactive
Potency [2]: inactive
Potency [3]: inactive
Potency [4]: inactive
Potency [5]: inactive
Potency [6]: inactive
Potency [7]: inactive
Potency [8]: 69.8 µM (active) and inactive

COP(N)(=O)SC (configuration not stated)
outcome [1]: inactive
Potency [2]: inactive
Potency [6]: inactive
Potency [7]: inactive
Potency [8]: 39.3 µM (active) and inactive

CCCCOC(=O)c1ccccc1C(=O)OCCCC
outcome [1]: inactive
Potency [2]: inactive
Potency [3]: inactive
Potency [4]: inactive
Potency [5]: inactive
Potency [6]: inactive
Potency [7]: inactive
Potency [8]: 5.64 µM (active) and 3.99 µM (active)

O=C(NC(=O)c1c(F)cccc1F)Nc1cc(Cl)c(OC(F)(F)C(F)C(F)(F)F)cc1Cl (configuration not stated)
outcome [1]: inactive
Potency [2]: inactive
max activation [9]: -1.37% (inactive)
Potency [3]: inactive
Potency [4]: inactive
Potency [5]: inactive
Potency [6]: inactive
Potency [7]: inactive
Potency [8]: 10 µM (active) and 34.7 µM (active)

Cc1[nH]c(=O)n(C(C)(C)C)c(=O)c1Cl
outcome [1]: inactive
Potency [2]: inactive
Potency [3]: inactive
Potency [4]: inactive
Potency [5]: inactive
Potency [6]: inactive
Potency [7]: inactive
Potency [8]: 71.7 µM (active) and 31.7 µM (active)
